Consider 37 compounds from PubChem BioAssay AID504773 (Broad Institute, 2011).

The structures appear in SMILES notation. Potency and affinity values are given separately. Unmarked numbers belong to inactive results.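 The calls were made as follows: active = polarization signal falls with dose and the fitted half-maximal concentration is at or below ten times the sample's top valid dose; inconclusive = flat curve at 30 to 70% inhibition, or poor fit; inactive = signal rises, flat within 30%, or potency beyond limit.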

This assay concerns the target Golgi-associated PDZ and coiled-coil motif-containing protein (Homo sapiens) (UniProt Q9HD26). The assay can be described thus: potency against CAL PDZ-peptide interaction – biochemical, fluorescence polarization, Cerulean-tagged CAL PDZ, cherry-picks, dose response (AID 504773).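 Also: 0% = DMSO neutral wells and -100% = excess unlabeled competitor peptide wells.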 The settings on record: CAL PDZ-peptide binding, 1 h; series mostly up to 50 µM; activity change, negative = inhibition: at the top concentration.
In the case of `O=c1c2cc3c(cc2[nH]c(=S)n1CCN1CCOCC1)OCO3`, the “activity change, negative = inhibition” value was 13.2%.

For the compound `Cc1nc2ccc(Br)cn2c1C(=O)N/N=C\c1ccc(C(C)C)cc1`, the “activity change, negative = inhibition” value is -21%.

As to `Cc1cc(C)c(S(=O)(=O)NCc2ccc3c(c2)OCO3)c(C)c1`, the “activity change, negative = inhibition” value is -39.8%.

Consider `Cc1ccc(CN(Cc2cccnc2)C(=S)Nc2cccc(Cl)c2C)cc1`, for which the “activity change, negative = inhibition” value was 3.3%.

Consider `CCN(CC)S(=O)(=O)c1ccc2nc(NC(=O)c3ccco3)sc2c1`, for which the “activity change, negative = inhibition” value was -28.5%.

On to `O=C(COC(=O)c1ccccc1C(=O)N1CCN(c2ccccc2)CC1)NCc1ccccc1`, for which the “activity change, negative = inhibition” value is -4.35%.

Turning to `CCc1noc(C)c1C(=O)N1CCCC(CCC(=O)NCc2ccc(F)c(F)c2)C1` (configuration not stated), the “activity change, negative = inhibition” value was 0.002%.

With `Cc1ccc(NC(=O)CN(C)CC(=O)Nc2cccc(F)c2)cc1S(=O)(=O)N1CCCCCC1`, the “activity change, negative = inhibition” value is 7.54%.

In the case of `O=C(NCc1ccccc1)C1CCCN(c2nc3ccsc3c(=O)s2)C1` (configuration not stated), the “activity change, negative = inhibition” value was 16.3%.

In the case of `O=[N+]([O-])c1ccc(N/N=C/c2cccnc2)cc1`, the “activity change, negative = inhibition” value was 2.25%.

For `c1ccc(C2Nc3ccccc3Oc3ccccc32)cc1` (configuration not stated), the “activity change, negative = inhibition” value is 29.6%.

As for `Oc1ccccc1N=Cc1c(O)ccc2oc3c(c12)CCCC3`, the “activity change, negative = inhibition” value was -4.22%.

In the case of `Cc1cc(C)nc(CCNC(=O)c2cc(COc3c(C)cccc3C)on2)n1`, the “activity change, negative = inhibition” value was 17.2%.

As to `CCOc1ccc(N(CC(=O)N2CCN(Cc3ccccc3)CC2)S(C)(=O)=O)cc1`, the “activity change, negative = inhibition” value is -7.95%.

For the compound `O=C(c1c(Cl)cccc1Cl)N1CCCCCC1`, the “activity change, negative = inhibition” value is -14.2%.

As to `COc1ccc(CSc2ncnc3sccc23)cc1F`, the “activity change, negative = inhibition” value was 1.14%.

For the compound `CC(=O)Nc1ccc(Nc2ccc3nonc3c2[N+](=O)[O-])cc1`, the “activity change, negative = inhibition” value was -10.1%.

Regarding `CC(C)n1cc(C(=O)N2CCCC(N3CCN(c4ccc(F)cc4)CC3)C2)cn1` (configuration not stated), the “activity change, negative = inhibition” value is -11%.

On to `O=S(=O)(/N=C(/Nc1ccc(Cl)c(S(=O)(=O)N2CCOCC2)c1)c1ccc(F)cc1)c1ccccc1`, for which the “activity change, negative = inhibition” value is -11%.

`CN(CC1CCCO1)S(=O)(=O)c1ccc(C(=O)Nc2ccc([N+](=O)[O-])cc2)cc1` (configuration not stated): the “activity change, negative = inhibition” value was 22.9%.

Regarding `O=C(NCCc1cnc[nH]1)c1cccs1`, the “activity change, negative = inhibition” value was 8.56%.

On to `Cc1cccc(Nc2nc(-c3ccc(F)cc3)cs2)n1`, for which the “activity change, negative = inhibition” value is 17.6%.

Consider `CN(C)S(=O)(=O)c1ccc(Cl)c(NC(=O)CSc2nnnn2-c2ccc(O)cc2)c1`, for which the “activity change, negative = inhibition” value was -24.1%.

For the compound `CCc1nnc(NS(=O)(=O)c2ccc(NC(=O)CCC(=O)O)cc2)s1`, the “activity change, negative = inhibition” value is -39.5%.

For `CCOc1ccc(C(=O)NCC(=O)N2CCC(C)CC2)cc1OCC`, the “activity change, negative = inhibition” value is 13.5%.

In the case of `COc1cccc(-c2cccc(NC(=O)C3CCN(Cc4ccc(CO)o4)CC3)c2)c1`, the “activity change, negative = inhibition” value is -61.6%.

Take `CC(C)(C)OC(=O)N[C@@H](Cc1c[nH]c2ccccc12)c1nnc(SCC(N)=O)o1`: the “activity change, negative = inhibition” value was 13.3%.

Consider `COC(=O)C(C(=O)OC)c1ccc(N)cc1`, for which the “activity change, negative = inhibition” value is 14.9%.

On to `O=C(COC(=O)CNC(=O)c1cccc([N+](=O)[O-])c1)NCc1ccco1`, for which the “activity change, negative = inhibition” value is 9.03%.

Consider `COc1ccccc1NC(=O)c1c([N+](=O)[O-])cnn1C`, for which the “activity change, negative = inhibition” value was 25.3%.

As for `c1ccc(CNc2nc(NCc3ccccc3)c3ccccc3n2)cc1`, the “activity change, negative = inhibition” value is -10.5%.

As for `CCC(=O)c1cn(CC(=O)Nc2cccc(C)c2C)c2ccccc12`, the “activity change, negative = inhibition” value was 15.6%.

As to `Cc1[nH]c2ccccc2c1C(=O)CSc1nc2ncc(Cl)cc2[nH]1`, the “activity change, negative = inhibition” value is 27.6%.

In the case of `Cc1ccc(F)cc1N=Cc1c(O)c2ccccc2oc1=O`, the “activity change, negative = inhibition” value is 21.1%.

With `COc1cc(C(=O)ON=C2C(C)=CC(=O)C=C2C)cc(OC)c1OC`, the “activity change, negative = inhibition” value is 28%.

Turning to `COC(=O)N/N=C/c1sc(N2CCCCC2)nc1-c1cccs1`, the “activity change, negative = inhibition” value is 0.596%.

Take `CCN(CC(=O)Nc1cc(Cl)cc(Cl)c1)CC(=O)NC1CCS(=O)(=O)C1` (configuration not stated): the “activity change, negative = inhibition” value is -16.5%.
